The results in this text go back to PubChem BioAssay (NCATS).

Assay [1] has as its target Peroxisome proliferator-activated receptor gamma (Homo sapiens) (UniProt P37231). The experiment in a line: qHTS assay for small molecule agonists of peroxisome proliferator-activated receptor gamma signaling (AID 588536; active = well fitted curve in the direction sought with a large enough effect in the signal ratio, with a control signal flat, not every such curve was filed as active; the % refers to the signal ratio;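 note: 0% = DMSO basal wells and 100% = rosiglitazone at 2 µM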). An outline of the steps:
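Using GeneBLAzer HEK293 cells, response was quantified by CCF4 fluorescence and normalized between basal DMSO (0%) and rosiglitazone 2 uM (100%); curves yielded half-maximal stimulation concentration and efficacy.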
For orientation: qHTS replaces the single test concentration by a dilution series.

For assay [2] the target is unchanged. The experiment in a line: qHTS assay for small molecule antagonists of peroxisome proliferator-activated receptor gamma signaling (AID 588537; active = well fitted inhibition curve with a large enough effect in the signal ratio, with a control signal flat, not every such curve was filed as active; the % refers to the signal ratio;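 note: reporter cells co-stimulated with 50 nM rosiglitazone agonist during compound treatment; % of control where 0% means no effect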). An outline of the steps: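 Read-out: CCF4 fluorescence (ex 405, em 460/530 nm) after 2 h at RT. Cells were HEK293 carrying a UAS-bla reporter and treated 16 h at 37 C with compound plus rosiglitazone (50 nM final). Normalized to rosiglitazone and DMSO.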

Assay [3] addresses Vitamin D3 receptor (Homo sapiens) (UniProt P11473). The experiment in a line: qHTS assay for small molecule antagonists of vitamin D receptor signaling (AID 588541; calls by dose curve;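 note: receptor activated by calcitriol during compound treatment; series mostly up to about 77 µM; % is set by controls: 0 for no effect and ±100 for the full control effect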). A digest of the protocol: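 VDR-UAS-bla HEK293T cells in 2% charcoal-stripped FBS were stimulated with 1-alpha,25-dihydroxyvitamin D3 (3 nM final) plus compound for 16 h at 37 C. The beta-lactamase CCF4 readout was normalized to 50 nM agonist and DMSO, and Hill fits gave IC50.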

For assay [4] the target is unchanged. The experiment in a line: qHTS assay for small molecule agonists of vitamin D receptor signaling (AID 588543; calls by dose curve;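 note: 0% = DMSO basal and 100% = reference agonist control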). An outline of the steps: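 VDR-UAS-bla HEK293T cells, 2000/well, 2% charcoal-stripped FBS; compound titration 16 h at 37 C; CCF4 beta-lactamase ratio read. Normalized to 50 nM 1-alpha,25-dihydroxyvitamin D3 (100%) and DMSO; Hill fit gives EC50, efficacy.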

Assay [5] in a line: qHTS assay for small molecule agonists of retinoid X receptor alpha signaling (AID 588544; calls by dose curve). To be noted: HEK293T RXRa-UAS-bla, beta-lactamase reporter, 18 h; 530 nm emission.
Assay [6] has as its target Retinoic acid receptor RXR-alpha (Homo sapiens) (UniProt P19793). Described as above.
The target in assay [7] is Thyroid hormone receptor beta (Homo sapiens) (UniProt P10828). The experiment in a line: qHTS assay for small molecule agonists of thyroid hormone receptor beta signaling (AID 588545; calls by dose curve). A digest of the protocol:
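In this cell-based screen, titrated compounds act on HEK 293 cells held in medium with 2% charcoal/dextran FBS, NEAA and pyruvate for 18 hrs at 37 C. Responses are expressed relative to T3 (10 nM) as 100% and basal DMSO as 0%.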

The nature of assay [8]: qHTS assay for small molecule antagonists of retinoid X receptor alpha signaling (AID 588546; active = well fitted inhibition curve with a large enough effect in the signal ratio, with a control signal flat, not every such curve was filed as active; the % refers to the signal ratio;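 note: cells stimulated with 9-cis-retinoic acid as agonist; % is set by controls: 0 for no effect and ±100 for the full control effect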). To be noted: HEK293T RXRa-UAS-bla, beta-lactamase ratio, antagonist mode; measured here: W530 green channel, cytotoxicity proxy. An outline of the steps:
(§1)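 Beta-lactamase reporter inhibition, read as CCF4 fluorescence ratio (ex 405, em 460/530 nm) after 2 h at RT. HEK293T UAS-bla cells, 2500/well, were stimulated with 9-cis-RA at 500 or 100 nM final alongside test compound for 18 h at 37 C.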

For assay [9], the target named is Retinoic acid receptor RXR-alpha (Homo sapiens) (UniProt P19793). Described as above. The following applies: HEK293T RXRa-UAS-bla, beta-lactamase ratio, antagonist mode. A digest of the protocol: as §1
Chain of Retinoic acid receptor RXR-alpha (Homo sapiens) (P19793 whole entry, looked up): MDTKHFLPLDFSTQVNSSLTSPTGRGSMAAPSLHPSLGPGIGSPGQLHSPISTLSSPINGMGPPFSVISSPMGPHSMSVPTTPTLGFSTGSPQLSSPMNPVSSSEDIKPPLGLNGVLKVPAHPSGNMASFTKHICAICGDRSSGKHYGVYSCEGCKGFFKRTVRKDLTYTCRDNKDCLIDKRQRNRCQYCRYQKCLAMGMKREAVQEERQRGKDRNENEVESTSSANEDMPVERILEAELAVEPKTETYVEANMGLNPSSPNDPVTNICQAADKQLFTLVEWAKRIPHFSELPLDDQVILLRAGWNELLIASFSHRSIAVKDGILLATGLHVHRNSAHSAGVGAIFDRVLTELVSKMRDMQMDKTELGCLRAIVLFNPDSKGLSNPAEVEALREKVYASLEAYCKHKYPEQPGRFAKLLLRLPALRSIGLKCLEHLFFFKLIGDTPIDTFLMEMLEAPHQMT
For assay [10], the target named is Thyroid hormone receptor beta (Homo sapiens) (UniProt P10828). The experiment in a line: qHTS assay for small molecule antagonists of thyroid hormone receptor beta signaling (AID 588547; active = well fitted inhibition curve with a large enough effect in the signal ratio, with a control signal flat, not every such curve was filed as active; the % refers to the signal ratio;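 note: cells stimulated with 0.4 nM T3 agonist during compound exposure; series mostly up to about 77 µM; % is set by controls: 0 for no effect and ±100 for the full control effect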). To be noted: TR-UAS-bla HEK293, beta-lactamase ratio, antagonist mode, 18 h. A digest of the protocol:
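TR-UAS-bla GripTite HEK293 cells in 2% charcoal/dextran FBS medium; compounds 0.59 nM to 92 uM with T3 at 0.4nM final, 18 h at 37 C. Beta-lactamase read by CCF4 fluorescence (460/530 nm); Hill fits gave IC50 and efficacy.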

Assay [11] concerns the target Voltage-gated inwardly rectifying potassium channel KCNH2 (Homo sapiens) (UniProt Q12809). The experiment in a line: qHTS Assay for Small Molecule Inhibitors of the Human hERG Channel Activity (AID 588834).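 Note: top concentration of the series differs between compounds; % is set by controls: 0 for no effect and ±100 for the full control effect; lower thallium flux fluorescence means stronger hERG block; nearly all actives have a fitted effect of over 50% in size.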 A digest of the protocol:
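Thallium serves as surrogate for K+ influx through BacMam-delivered hERG in U2OS cells. Compounds are added for about 10 minutes after dye loading; stimulation buffer then starts flux, monitored kinetically on FDSS.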

Assay [12] concerns the target Luciferin 4-monooxygenase (Photinus pyralis) (UniProt P08659). The experiment in a line: Biochemical firefly luciferase enzyme assay for NPC (AID 624030).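 Note: purified P. pyralis luciferase at 10 nM with luciferin and ATP substrate; series mostly up to about 59 µM; 0% = DMSO and -100% = full luciferase inhibition by PTC124 control; nearly all actives have a fitted effect of over 70% in size.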 An outline of the steps: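 Purified P. pyralis luciferase at 10 nM in 50 mM Tris Acetate (final), luminescence read within 5 minutes of enzyme addition to compounds. Activity normalised to PTC124 versus DMSO; concentration-response curves classed by r2, magnitude and activity.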

Assay [13] in a line: S16 Schwann cell viability assay (CellTiter-Glo assay) (AID 624031).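 Note: series mostly up to about 58 µM; plate controls were DMSO-treated cells for no effect and cell-free wells for full effect; nearly all actives have a fitted effect of over 70% in size.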 A digest of the protocol: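 Native S16 Schwann cells (rat), serum-containing medium, overnight attachment then 24 h drug exposure at 37 °C/5% CO2. CellTiter-Glo ATP signal; normalized to cell-free and vehicle wells.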
(In general: ATP-based viability assays read luminescence as a measure of living cells.)

The nature of assay [14]: S16 Schwann cell PMP22 intronic element firefly luciferase assay (AID 624032).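 Note: series mostly up to about 58 µM; plate controls were DMSO for no effect and PTC124 positive control mean for full effect; nearly all actives have a fitted effect of over 30% in size.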 A digest of the protocol:
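Rat S16 Schwann cells stably carrying firefly luciferase driven by a PMP22 intronic element, in 10% FBS, treated 24 h at 37 C. ONE-Glo luminescence normalized to PTC124 control and DMSO (0%); curves classed by r2, magnitude and activity.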

The nature of assay [15]: S16 Schwann cell PMP22 intronic element beta-lactamase assay (AID 624044; calls by dose curve;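 note: 0% = DMSO and -100% = potassium clavulanate positive control; nearly all actives have a fitted effect of over 15% in size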). An outline of the steps: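 Beta-lactamase reporter under a PMP22 intronic regulatory element in stable S16 rat Schwann cells; 24 h compound exposure. 460 nm blue signal normalized between DMSO (0%) and potassium clavulanate, with 535 nm FRET tracking viability; curves classed by r2 and response.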

The target of assay [16] is Glutaminase kidney isoform, mitochondrial (Homo sapiens) (UniProt O94925). The experiment in a line: qHTS for Inhibitors of Glutaminase (GLS): LOPAC Validation (AID 624146).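 Note: glutamate product detected by oxidase and peroxidase coupled Amplex red fluorescence gain; series mostly up to about 46 µM; % is set by controls: 0 for no effect and ±100 for the full control effect; nearly all actives have a fitted effect of over 60% in size.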 An outline of the steps:
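Compounds were pin-transferred onto hKGA, after which L-glutamine (1 mM solution) and a detection mix of glutamate oxidase, HRP and Amplex Red were added. Initial and 30 min RT fluorescence reads were collected.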

Assay [17] can be described thus: qHTS of Trypanosoma Brucei Inhibitors: LOPAC Validation (AID 624147). Note: 0% is about no effect. A digest of the protocol:
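In this concentration-response screen, enzyme-free wells defined baseline while DMSO plates tracked drift. Each reaction combined TbPYK, substrate, compound and 130 uM ADP for 45 min at room temperature. Kinase-Glo Plus luminescence gave the signal.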

Assay [18] has as its target Glucagon-like peptide 1 receptor (Homo sapiens) (UniProt P43220). The experiment in a line: qHTS of GLP-1 Receptor Agonists: LOPAC Validation (AID 624148).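 Note: 0% is about no effect; higher luminescence signal means agonism.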 An outline of the steps: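 HEK293 cells stably co-expressing GLP-1R and a cAMP-responsive luciferase reporter, plated 12 hours before compound, then incubated 4-6 hr at 37 deg C. Luminescence read 12 min after detection reagent.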

A short description of assay [19]: HTS Assay for Allosteric Antagonists of the Human D2 Dopamine Receptor: Hit Validation in HTRF (AID 624455).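 Note: stable D1 dopamine receptor cell line scored for blocking the D1 response; % is set by controls: 0 for no effect and ±100 for the full control effect.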 An outline of the steps: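 Validation of hits used D1 receptor stably expressed in cells with HTRF detection of response inhibition; origin screen measured calcium flux following EC80 dopamine in a force-coupled, inducible Hek293 Trex D2 cell line.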
A general note: Time-resolved FRET reads energy transfer from a long-lived donor to a nearby acceptor.

Several values for one entry are separate records, joined by “and”; a condition that tells them apart may be missing. Identical values can stand only once. Results filed as inconclusive are left out. Activity calls are given as the source filed them. Unless noted, calls come from the whole dose curve; as a rule, active = well fitted curve in the direction sought with a large enough effect; inconclusive = small, poorly fitted or top-dose-only effect, or another doubt; inactive = no such curve, though single readings can be large; an effect the other way counts as inactive or inconclusive.

Chain of Voltage-gated inwardly rectifying potassium channel KCNH2 (Homo sapiens) (Q12809 whole entry, looked up): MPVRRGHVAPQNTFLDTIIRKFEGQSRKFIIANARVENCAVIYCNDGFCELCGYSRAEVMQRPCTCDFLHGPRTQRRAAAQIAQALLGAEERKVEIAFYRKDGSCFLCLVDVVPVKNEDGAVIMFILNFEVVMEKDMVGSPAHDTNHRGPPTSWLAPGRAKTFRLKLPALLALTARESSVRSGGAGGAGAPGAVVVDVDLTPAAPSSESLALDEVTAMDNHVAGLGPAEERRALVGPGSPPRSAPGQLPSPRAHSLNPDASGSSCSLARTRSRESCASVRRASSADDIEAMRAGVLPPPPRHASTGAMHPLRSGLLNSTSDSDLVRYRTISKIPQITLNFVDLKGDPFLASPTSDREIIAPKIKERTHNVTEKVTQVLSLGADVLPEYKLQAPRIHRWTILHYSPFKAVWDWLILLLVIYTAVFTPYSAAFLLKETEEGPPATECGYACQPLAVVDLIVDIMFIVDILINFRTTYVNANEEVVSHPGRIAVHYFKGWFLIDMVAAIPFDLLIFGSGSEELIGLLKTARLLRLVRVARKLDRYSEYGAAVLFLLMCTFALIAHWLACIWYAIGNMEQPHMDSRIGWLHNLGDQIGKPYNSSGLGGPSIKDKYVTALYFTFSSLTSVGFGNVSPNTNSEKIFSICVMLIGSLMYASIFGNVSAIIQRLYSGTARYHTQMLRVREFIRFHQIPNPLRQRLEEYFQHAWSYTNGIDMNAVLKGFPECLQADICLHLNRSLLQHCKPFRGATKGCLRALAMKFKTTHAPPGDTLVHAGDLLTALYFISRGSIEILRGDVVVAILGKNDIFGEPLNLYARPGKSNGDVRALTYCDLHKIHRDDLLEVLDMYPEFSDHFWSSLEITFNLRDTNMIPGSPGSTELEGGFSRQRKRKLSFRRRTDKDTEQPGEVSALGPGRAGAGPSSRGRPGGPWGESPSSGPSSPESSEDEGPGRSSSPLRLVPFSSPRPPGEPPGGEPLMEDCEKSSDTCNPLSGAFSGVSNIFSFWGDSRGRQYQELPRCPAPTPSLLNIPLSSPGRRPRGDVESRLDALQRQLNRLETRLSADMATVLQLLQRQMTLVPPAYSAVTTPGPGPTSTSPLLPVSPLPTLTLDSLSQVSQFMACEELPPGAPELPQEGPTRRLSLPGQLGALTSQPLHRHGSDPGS
Chain of Peroxisome proliferator-activated receptor gamma (Homo sapiens) (P37231 whole entry, looked up): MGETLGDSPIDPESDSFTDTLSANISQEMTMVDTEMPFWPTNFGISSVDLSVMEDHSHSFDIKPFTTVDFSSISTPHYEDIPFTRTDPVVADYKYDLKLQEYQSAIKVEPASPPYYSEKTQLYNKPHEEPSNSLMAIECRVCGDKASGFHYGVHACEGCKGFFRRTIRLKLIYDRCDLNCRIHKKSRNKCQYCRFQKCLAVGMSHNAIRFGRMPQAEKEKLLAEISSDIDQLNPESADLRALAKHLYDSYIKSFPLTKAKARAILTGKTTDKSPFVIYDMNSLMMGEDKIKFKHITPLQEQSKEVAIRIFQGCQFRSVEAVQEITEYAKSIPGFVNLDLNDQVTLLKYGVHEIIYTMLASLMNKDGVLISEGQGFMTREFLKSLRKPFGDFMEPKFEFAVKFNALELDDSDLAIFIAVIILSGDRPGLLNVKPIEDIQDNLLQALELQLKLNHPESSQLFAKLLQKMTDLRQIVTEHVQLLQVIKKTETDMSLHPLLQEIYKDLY
Chain of Thyroid hormone receptor beta (Homo sapiens) (P10828 whole entry, looked up): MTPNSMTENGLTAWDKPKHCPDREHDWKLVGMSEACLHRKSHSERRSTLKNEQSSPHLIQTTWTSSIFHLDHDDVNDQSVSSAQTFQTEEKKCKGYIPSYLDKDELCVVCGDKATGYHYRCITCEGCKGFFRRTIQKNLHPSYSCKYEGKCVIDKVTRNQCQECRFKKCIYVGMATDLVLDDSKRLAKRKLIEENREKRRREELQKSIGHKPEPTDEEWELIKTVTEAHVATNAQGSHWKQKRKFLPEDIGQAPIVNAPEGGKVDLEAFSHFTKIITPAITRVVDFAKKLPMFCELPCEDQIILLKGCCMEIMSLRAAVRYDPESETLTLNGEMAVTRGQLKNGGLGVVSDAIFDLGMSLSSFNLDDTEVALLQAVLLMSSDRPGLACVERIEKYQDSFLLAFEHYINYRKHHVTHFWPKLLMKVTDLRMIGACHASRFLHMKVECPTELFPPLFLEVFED
Chain of Vitamin D3 receptor (Homo sapiens) (P11473 whole entry, looked up): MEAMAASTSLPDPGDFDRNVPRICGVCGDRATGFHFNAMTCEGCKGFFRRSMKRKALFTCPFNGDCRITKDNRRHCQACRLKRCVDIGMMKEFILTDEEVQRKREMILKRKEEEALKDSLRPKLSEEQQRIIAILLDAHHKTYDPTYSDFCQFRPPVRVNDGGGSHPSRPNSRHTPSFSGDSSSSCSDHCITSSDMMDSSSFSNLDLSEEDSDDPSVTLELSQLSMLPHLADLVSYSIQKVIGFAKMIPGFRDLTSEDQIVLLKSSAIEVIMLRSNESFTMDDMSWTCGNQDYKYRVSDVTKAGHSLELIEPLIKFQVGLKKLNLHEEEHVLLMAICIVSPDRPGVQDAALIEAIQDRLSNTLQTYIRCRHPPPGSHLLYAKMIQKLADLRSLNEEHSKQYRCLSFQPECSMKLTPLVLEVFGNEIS
Chain of Luciferin 4-monooxygenase (Photinus pyralis) (P08659 whole entry, looked up): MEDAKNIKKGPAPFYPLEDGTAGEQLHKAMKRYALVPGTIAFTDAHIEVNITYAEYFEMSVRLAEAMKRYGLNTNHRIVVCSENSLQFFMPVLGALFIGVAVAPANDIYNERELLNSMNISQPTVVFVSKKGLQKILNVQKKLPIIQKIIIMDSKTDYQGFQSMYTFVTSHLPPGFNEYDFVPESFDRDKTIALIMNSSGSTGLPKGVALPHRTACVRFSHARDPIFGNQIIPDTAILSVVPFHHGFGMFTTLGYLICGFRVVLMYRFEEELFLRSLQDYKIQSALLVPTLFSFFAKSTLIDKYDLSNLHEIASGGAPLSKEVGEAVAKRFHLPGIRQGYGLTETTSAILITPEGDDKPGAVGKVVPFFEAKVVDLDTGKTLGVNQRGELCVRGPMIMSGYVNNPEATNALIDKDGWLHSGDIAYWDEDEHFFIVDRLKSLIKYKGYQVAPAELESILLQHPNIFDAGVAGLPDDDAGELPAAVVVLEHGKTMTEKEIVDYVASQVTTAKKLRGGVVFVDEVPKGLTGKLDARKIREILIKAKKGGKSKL
Chain of Glutaminase kidney isoform, mitochondrial (Homo sapiens) (O94925 whole entry, looked up, canonical isoform): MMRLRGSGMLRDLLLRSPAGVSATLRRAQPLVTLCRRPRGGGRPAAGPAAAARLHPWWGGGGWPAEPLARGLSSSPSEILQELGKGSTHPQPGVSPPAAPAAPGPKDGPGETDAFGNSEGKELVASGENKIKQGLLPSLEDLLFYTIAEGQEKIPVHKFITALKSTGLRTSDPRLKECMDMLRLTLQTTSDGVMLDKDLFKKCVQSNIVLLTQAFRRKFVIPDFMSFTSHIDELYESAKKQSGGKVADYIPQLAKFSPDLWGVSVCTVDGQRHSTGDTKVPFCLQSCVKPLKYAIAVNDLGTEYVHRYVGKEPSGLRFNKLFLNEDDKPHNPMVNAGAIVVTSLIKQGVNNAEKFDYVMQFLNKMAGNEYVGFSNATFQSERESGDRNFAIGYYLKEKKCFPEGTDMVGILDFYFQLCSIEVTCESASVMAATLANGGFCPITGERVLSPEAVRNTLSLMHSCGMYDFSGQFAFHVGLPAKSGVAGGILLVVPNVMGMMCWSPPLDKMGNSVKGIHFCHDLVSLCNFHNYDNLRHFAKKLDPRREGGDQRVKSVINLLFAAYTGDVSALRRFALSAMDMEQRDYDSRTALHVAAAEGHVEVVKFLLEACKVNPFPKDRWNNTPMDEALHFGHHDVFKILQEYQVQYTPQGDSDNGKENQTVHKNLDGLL
Chain of Glucagon-like peptide 1 receptor (Homo sapiens) (P43220 whole entry, looked up): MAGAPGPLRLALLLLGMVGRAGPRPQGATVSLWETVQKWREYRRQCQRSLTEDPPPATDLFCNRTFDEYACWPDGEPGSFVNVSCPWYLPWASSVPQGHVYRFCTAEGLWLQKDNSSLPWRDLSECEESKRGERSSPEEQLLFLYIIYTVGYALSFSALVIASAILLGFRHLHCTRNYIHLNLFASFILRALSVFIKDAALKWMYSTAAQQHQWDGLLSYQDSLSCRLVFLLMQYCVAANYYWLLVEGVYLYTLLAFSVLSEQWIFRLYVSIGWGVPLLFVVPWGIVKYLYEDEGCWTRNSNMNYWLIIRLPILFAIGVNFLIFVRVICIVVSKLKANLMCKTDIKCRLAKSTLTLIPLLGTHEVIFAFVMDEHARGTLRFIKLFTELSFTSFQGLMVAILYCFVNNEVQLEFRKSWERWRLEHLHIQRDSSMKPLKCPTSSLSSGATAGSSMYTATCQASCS

As for `OC(Cn1cncn1)(Cn1cncn1)c1ccc(F)cc1F`, the compound was called inactive in assay [1], in assay [3], in [4], in assay [6] and in assay [7]. For the same compound, the Potency result in assay [2], in [11], in assay [12], in [13], in assay [14] and in assay [15] was “inactive” in each case. The values for the max response in assay [5], in [8] and in [9] were -28.2%, -2.01% and 6.23% (inactive), respectively. Besides, the activity change % (negative = inhibition) in assay [10] was -14.2% (inactive).
On to `Cc1ccnc2c1NC(=O)c1cccnc1N2C1CC1`, for which the result in assay [1], in assay [3], in assay [4], in assay [6] and in assay [7] was inactive. Moreover, the max response in assay [5] was 12%; in [8], -4.35%; in assay [9], 11.4% (inactive). Moreover, the activity change % (negative = inhibition) in assay [10] is -3.97% (inactive). Moreover, the Potency result in assay [11], in assay [12], in assay [13] and in [14] was “inactive” in each case.
Turning to `CCc1cc(C(N)=S)ccn1`, the result in [3], in assay [4], in assay [6] and in assay [7] was inactive. Moreover, the max response in [5] was -5.67%; in [8] it was -0.783%; in assay [9], 10.8% (inactive). Moreover, in assay [10], the activity change % (negative = inhibition) was 7% (inactive). Also, the Potency result in [11], in [12], in assay [14] and in [15] was “inactive” throughout.
In the case of `CO[C@@H]1[C@@H](OC(N)=O)[C@@H](O)[C@H](Oc2ccc3c(O)c(NC(=O)c4ccc(O)c(CC=C(C)C)c4)c(=O)oc3c2C)OC1(C)C`, the Potency result in assay [11] was “inactive”.
Turning to `CC1=NN(c2ccccc2)C(=O)C1`, the result in assay [1] and in [7] was inactive. Also, the max response in assay [8] is 3.18%; in assay [9] it was 23.1% (inactive). Moreover, the activity change % (negative = inhibition) in assay [10] is -16% (inactive) and 3.19% (inactive). Further, the Potency result in [11], in [12], in [13], in assay [14] and in assay [15] was “inactive” each time.
`NNC(=O)c1ccncc1`: the outcome in [1], in assay [3], in [4], in assay [6] and in [7] was inactive. Also, the Potency entry in assay [2] and in [12] was “inactive” throughout. In addition, the max response was 1.41% in assay [5], 1.75% in [8] and 3.12% (inactive) in [9]. In addition, the activity change % (negative = inhibition) in assay [10] is 10.5% (inactive).
`Nc1nc(F)nc2c1ncn2[C@@H]1O[C@H](CO)[C@@H](O)[C@@H]1O`: in assay [11], the Potency result was “inactive”.
Take `Nc1nc(N)c2nc(CNc3ccc(C(=O)NC(CCC(=O)O)C(=O)O)cc3)cnc2n1` (centres undefined): the compound was classed as inactive in assay [3], in assay [16], in assay [17] and in [18]. Also, the Potency entry in assay [11], in assay [12], in assay [13], in [15] and in assay [19] was “inactive” each time.
With `CC(=O)[C@H]1CC[C@H]2[C@@H]3CCC4=CC(=O)CC[C@]4(C)[C@H]3CC[C@]12C`, the outcome in assay [4], in assay [7], in assay [16], in assay [17] and in assay [18] was inactive. Also, the Potency entry in assay [12] and in assay [19] was “inactive” each time.
